RPL19A TOR yeast: RPL19A-GFP expression modulators in yeast, primary screen, cell-based, S. cerevisiae, multiplex flow cytometry, MLPCN. percent response vs DMSO, % at 10 µM. actives 0.3% (n = 330,000). S. cerevisiae RPL19A-GFP strain, 3 h; stronger effect = lower value;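 active means percent response vs DMSO below 50%; inconclusive means fewer than 70 events counted for the yeast strain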;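 further: median channel GFP fluorescence of the barcoded RPL19A-GFP strain; ratio of sample median GFP to plate DMSO average so 100% = DMSO; lower means less RPL19A-GFP as with rapamycin TOR inhibition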
MEP2 TOR yeast: modulators of MEP2-GFP levels in yeast, primary screen, S. cerevisiae, multiplex flow cytometry, MLPCN library | actives 0.51% (n = 330,000) | S. cerevisiae MEP2-GFP strain, 3 h; 100% = DMSO control level | GFP response vs DMSO, % at 10 µM;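 active means GFP response versus DMSO above a set limit, roughly screen mean plus 3 SD, cut at about 180% in these data; inconclusive means fewer than 70 cells counted for a yeast strain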;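 further: median GFP fluorescence of the barcode-gated MEP2-GFP cells per well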
LAP4-GFP MLPCN: modulators of LAP4-GFP expression in yeast, primary screen, S. cerevisiae, multiplex flow cytometry, MLPCN library; 3 h; median GFP as percent of DMSO wells; GFP response vs DMSO, % at 10 µM; actives 0.34% (n = 320,000); AID 2023, 2009;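 active means GFP response vs DMSO above a set limit, about the screen mean plus 3 SD, cut at about 150% in these data; inconclusive means under 70 cell events counted for the yeast strain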
CIT2-GFP yeast: modulators of CIT2-GFP expression in yeast, primary screen, S. cerevisiae, GFP fusion, multiplex flow cytometry, MLPCN library | S. cerevisiae CIT2-GFP strain, 3 h; 100 means same as DMSO wells | GFP response vs DMSO, % at 10 µM | actives 0.065% (n = 320,000) | AID 2029, 2009;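 active means GFP response relative to DMSO above a set limit, near the screen mean plus 3 SD, cut at about 150% in these data; inconclusive means Fewer than 70 cells measured for a yeast strain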;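 further: ratio of well median GFP fluorescence to mean of DMSO wells on the plate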
AGP1-GFP MLPCN: modulators of AGP1-GFP expression in yeast TOR pathway, primary screen, cell-based, multiplex flow cytometry, S. cerevisiae, MLPCN library; 3 h; GFP as percent of DMSO wells; GFP response vs DMSO, % at 10 µM; actives 0.02% (n = 320,000);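 active means GFP response relative to DMSO above a set limit, near screen average plus 3 SD, cut at about 150% in these data; inconclusive means fewer than 70 cells counted for the yeast strain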;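 further: median GFP channel fluorescence of the gated AGP1 strain per well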
* = called active by the depositor; ? = inconclusive; . = not tested or not shown; [ ] = another dose, or the depositor's remark. This is a sample that favours compounds with a hit; in the whole collection about 0.93% have one here.

SMILES	RPL19A TOR yeast	MEP2 TOR yeast	LAP4-GFP MLPCN	CIT2-GFP yeast	AGP1-GFP MLPCN
Cc1ccc(C)c(Cn2nc(-c3cc(C)ccc3C)ccc2=O)c1	101	117	106	98	94
COc1ccc(NC(=O)Cc2ccsc2)c(OC)c1	46*[may fluoresce violet]	343*[may fluoresce violet]	81	?	?
Cc1ccc2nc(NC(=O)CC3Oc4ccccc4NC3=O)sc2c1 (stereo not given)	99	93	96	95	96
COc1ccccc1/C=C\C=N\NC(=O)c1ccco1	100	94	105	100	99
Cc1ccc2nc(NC(=S)NC(=O)c3ccco3)sc2c1	40*[may fluoresce violet]	125	64	?	?
COc1cc(CC(=O)OCC(=O)N2CCCCC2C)cc(OC)c1OC (stereo not given)	98	96	84	99	88
CCn1cc(CN2CCC(n3nccc3NC(=O)c3ccc4c(c3)OCO4)CC2)c(C)n1	98	95	108	99	98
COC(=O)Nc1ccc(N2CCOCC2)c(S(=O)(=O)N2CCOCC2)c1	98	96	98	96	101
CC1=C(C#N)c2nc(N)c(C#N)c(C)c2/C1=C\c1ccc(C)cc1	96	103	175*	94	96
COc1ccc(CCC(=O)NCCOc2ccccc2Cl)cc1	28*[may fluoresce violet]	185*[may fluoresce violet]	70	?	?
CC1=CC(C)C(/C=N/n2cnnc2)C(C)C1 (stereo not given)	103	114	106	110	.
CCSC1(SCC)N=C(N)C2(C#N)C(c3ccccc3)NC3=C(CCC3)C12C#N (stereo not given)	42*[may fluoresce violet]	277*[may fluoresce violet]	97	?	20
COc1ccc(N2CCN(C(=O)c3ccc(C)cc3)CC2)c([N+](=O)[O-])c1	95	91	97	86	94
Cn1c(=O)c2ccccc2n(Cc2ccccc2F)c1=O	98	99	100	100	98
CC1=CC(C)[C@H](/C=N/n2c(=O)[nH]c3c([nH]c4ccc(C)cc43)c2=O)C(C)C1 (stereo not given in full)	44*[may fluoresce violet]	266*[may fluoresce violet]	73	?	?
COc1cccc(-c2ncc3ccccc3c2COC(=O)c2ccc(Br)cc2)c1	93	85	112	84	95
COc1cccc(C2NC(=O)NC(O)(C(F)(F)F)C2C(=O)c2cccnc2)c1OC (stereo not given)	57	203*[may fluoresce violet]	103	?	23
COc1ccccc1CCC(=O)Nc1ccc2c(c1)CN(Cc1ccc(C)o1)CC2	102	103	94	104	102
O=C(Nc1nnc(-c2ccccc2)o1)c1cc(Cl)sc1Cl	102	103	103	100	99
O=C(Nc1cccc(OC(=O)c2cccnc2)c1)c1cccnc1	59	194*[may fluoresce violet]	103	?	21
CC1=CN2C(=NC(=O)CC2(C)C(=O)N(CC(=O)NC2CCCC2)c2ccccc2C)C=C1 (stereo not given)	36*[may fluoresce violet]	285*[may fluoresce violet]	91	.	?
O=C(CCl)N(CCc1ccccc1)CCc1ccccc1	96	127	108	94	112
COc1ccc(C(=O)ON=C2CCN(c3ccc([N+](=O)[O-])cc3)CC2)cc1	100	101	150*	93	64
Cc1nc(N)sc1-c1csc(Nc2ccc(Cl)cn2)n1	91	95	164*	93	96
COc1cc(S(=O)(=O)NCc2ccncc2)ccc1Br	112	102	91	101	97
COc1ccc2nc(C)cc(Nc3ccc(C(=O)O)cc3)c2c1	61	237*[may fluoresce violet]	54	?	?
Cc1ccsc1C(=O)N(Cc1nnc(-c2ccccc2Cl)o1)C1CC1	84	98	164*	79	96
Cc1cc(Oc2ccccc2)nc(NCc2ccccc2)n1	95	104	99	91	99
COc1ccc(Cl)cc1NC(=O)c1noc(C)c1[N+](=O)[O-]	94	103	107	99	96
COc1ccc(NC(=O)C/C(C)=N/NC(=O)c2ccco2)c([N+](=O)[O-])c1	52	396*[may fluoresce violet]	79	?	?
